In PubChem BioAssay (EPA / NIEHS) one finds AC50 and outcome data, which are given here for 24 compounds.

Records with an inconclusive call do not appear. Calls of active or inactive are those of the source. How the source made its calls: active means hit-call score of the fitted dose curve at least 0.9, where 1 is the maximum; inconclusive means response in the unintended direction; inactive means score below 0.9.

Sequence of human Protein Tyrosine Phosphatase Non-receptor Type 6 (PTPN6), PTPN6 (gene 5777) (P29350 whole entry, looked up): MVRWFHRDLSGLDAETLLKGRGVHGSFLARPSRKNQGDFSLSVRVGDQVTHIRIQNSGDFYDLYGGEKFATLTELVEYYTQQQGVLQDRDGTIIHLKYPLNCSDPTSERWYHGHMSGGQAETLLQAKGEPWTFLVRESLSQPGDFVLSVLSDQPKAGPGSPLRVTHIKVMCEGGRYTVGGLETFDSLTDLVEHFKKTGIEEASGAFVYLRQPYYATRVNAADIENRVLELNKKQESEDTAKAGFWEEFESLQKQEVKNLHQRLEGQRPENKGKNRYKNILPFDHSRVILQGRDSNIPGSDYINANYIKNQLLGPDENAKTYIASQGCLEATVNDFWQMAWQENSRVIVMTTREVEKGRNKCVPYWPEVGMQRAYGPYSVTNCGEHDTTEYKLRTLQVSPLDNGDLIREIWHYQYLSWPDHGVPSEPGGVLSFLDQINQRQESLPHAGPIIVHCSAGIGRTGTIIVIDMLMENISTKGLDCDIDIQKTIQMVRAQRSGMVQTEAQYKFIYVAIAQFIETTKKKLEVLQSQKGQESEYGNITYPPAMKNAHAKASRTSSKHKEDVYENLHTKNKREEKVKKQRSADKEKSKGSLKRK

For one experiment, the target named is Tyrosine-protein phosphatase non-receptor type 13 (Homo sapiens) (UniProt Q12923). Nature of the experiment: NVS_ENZ_hPTPN13: NovaScreen (NVS) Enzymatic Assay for human Protein Tyrosine Phosphatase Non-receptor Type 13 (PTPN13) (AID 2283205). In a few lines: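 Screened first at a single 25 uM in duplicate; compounds passing the threshold (e.g. 30% inhibition) were rerun in concentration series, top 50 uM. Recombinant enzyme, fluorescent substrate, mobility-shift separation, 0.5 h read. Data fitted as inhibition relative to DMSO.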
Sequence of Tyrosine-protein phosphatase non-receptor type 13 (Homo sapiens) (Q12923 whole entry, looked up): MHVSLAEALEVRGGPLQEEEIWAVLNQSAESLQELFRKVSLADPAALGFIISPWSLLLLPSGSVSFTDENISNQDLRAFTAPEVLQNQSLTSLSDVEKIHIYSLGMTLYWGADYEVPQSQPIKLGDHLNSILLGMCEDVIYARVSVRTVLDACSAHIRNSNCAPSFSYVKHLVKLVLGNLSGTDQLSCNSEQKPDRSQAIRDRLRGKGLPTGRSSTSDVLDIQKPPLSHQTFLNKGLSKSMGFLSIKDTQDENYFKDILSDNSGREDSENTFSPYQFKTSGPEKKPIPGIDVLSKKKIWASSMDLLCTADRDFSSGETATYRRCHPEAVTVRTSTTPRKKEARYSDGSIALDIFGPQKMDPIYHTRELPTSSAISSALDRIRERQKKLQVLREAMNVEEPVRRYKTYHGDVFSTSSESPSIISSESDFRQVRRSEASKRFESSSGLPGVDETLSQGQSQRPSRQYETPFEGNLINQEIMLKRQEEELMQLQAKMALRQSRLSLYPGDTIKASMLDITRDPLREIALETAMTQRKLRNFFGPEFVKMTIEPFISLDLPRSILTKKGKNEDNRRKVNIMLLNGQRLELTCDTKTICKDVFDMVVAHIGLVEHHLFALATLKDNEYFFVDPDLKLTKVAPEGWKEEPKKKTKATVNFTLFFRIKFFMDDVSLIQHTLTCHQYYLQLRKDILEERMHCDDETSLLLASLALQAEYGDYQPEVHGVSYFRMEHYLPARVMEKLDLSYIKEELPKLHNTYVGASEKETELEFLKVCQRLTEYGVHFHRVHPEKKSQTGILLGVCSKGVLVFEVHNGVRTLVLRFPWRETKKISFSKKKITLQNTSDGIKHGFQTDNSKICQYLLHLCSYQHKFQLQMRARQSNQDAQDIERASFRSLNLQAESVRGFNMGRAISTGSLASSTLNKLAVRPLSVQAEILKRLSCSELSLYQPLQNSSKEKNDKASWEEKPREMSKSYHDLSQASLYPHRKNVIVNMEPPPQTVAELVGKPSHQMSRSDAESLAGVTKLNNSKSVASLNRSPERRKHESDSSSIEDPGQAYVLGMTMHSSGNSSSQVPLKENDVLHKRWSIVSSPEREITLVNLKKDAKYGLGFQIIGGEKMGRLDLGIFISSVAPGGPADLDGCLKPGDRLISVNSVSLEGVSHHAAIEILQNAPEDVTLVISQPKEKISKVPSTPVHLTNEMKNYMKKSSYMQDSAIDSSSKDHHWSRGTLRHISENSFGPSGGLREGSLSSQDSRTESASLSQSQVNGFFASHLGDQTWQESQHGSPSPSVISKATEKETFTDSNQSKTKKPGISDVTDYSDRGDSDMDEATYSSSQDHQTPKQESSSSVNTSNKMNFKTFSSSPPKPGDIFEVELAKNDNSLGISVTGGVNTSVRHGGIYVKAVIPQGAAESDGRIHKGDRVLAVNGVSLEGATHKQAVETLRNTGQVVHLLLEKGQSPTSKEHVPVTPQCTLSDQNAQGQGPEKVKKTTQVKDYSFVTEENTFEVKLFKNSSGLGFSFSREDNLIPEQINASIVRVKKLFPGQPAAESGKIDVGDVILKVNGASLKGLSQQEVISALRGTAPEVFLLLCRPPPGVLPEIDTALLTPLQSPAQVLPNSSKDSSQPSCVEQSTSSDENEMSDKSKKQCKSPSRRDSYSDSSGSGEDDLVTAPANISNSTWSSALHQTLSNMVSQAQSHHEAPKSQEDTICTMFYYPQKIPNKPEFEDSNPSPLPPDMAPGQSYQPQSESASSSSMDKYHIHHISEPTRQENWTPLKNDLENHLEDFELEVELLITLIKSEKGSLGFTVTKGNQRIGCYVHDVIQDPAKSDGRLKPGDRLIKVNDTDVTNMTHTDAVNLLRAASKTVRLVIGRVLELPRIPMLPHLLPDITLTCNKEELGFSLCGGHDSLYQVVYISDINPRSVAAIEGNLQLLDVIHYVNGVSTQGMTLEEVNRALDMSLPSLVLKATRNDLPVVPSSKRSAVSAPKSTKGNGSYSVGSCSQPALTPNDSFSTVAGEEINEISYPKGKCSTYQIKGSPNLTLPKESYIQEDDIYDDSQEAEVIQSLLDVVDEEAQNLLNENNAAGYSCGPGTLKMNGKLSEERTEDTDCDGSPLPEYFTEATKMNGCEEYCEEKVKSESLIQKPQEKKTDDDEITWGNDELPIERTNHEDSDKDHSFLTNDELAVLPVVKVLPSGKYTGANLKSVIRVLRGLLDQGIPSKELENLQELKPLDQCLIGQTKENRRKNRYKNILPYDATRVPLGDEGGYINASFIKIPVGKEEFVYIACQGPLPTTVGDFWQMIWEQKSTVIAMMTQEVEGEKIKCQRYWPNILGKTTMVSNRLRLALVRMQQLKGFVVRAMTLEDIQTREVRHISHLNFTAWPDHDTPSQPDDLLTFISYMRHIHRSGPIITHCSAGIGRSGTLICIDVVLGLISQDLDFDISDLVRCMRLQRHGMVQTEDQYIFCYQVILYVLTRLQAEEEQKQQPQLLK
For orientation: AC50 means the concentration at which the activity in the assay is half-maximal. As for `O=C(O)c1ccc2c(c1)nc(C(=O)NC1CCN(C3CC3)CC1)n2Cc1cc(-c2ccc(Cl)s2)on1`, the AC50 was 0.257 µM (active).
Consider `OC(CCl)CCl`, for which the call was inactive.
Still for that read-out and setting: as for `c1ccc2cc3ccccc3cc2c1`, the entry is “inactive”; as for `O=c1[nH]cnc2c1ncn2[C@H]1CC[C@@H](CO)O1`, “inactive”.
With `Cc1nc(-c2ccccn2)ncc1C(=O)Nn1cc(C)c2cc(F)ccc21`, the AC50 was 33.8 µM (active).
Regarding `CCCC(CCC)C(=O)O`, the compound was classed as inactive.

Another experiment addresses Tyrosine-protein phosphatase non-receptor type 14 (Homo sapiens) (UniProt Q15678). Nature of the experiment: NVS_ENZ_hPTPN14: NovaScreen (NVS) Enzymatic Assay for human Protein Tyrosine Phosphatase Non-receptor Type 14 (PTPN14) (AID 2283206). The method in brief:
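Fluorescent substrate turnover by recombinant human PTPN14 was measured 0.5 h after compound addition, with substrate and product separated by mobility shift. Single-point screening at 25 uM, then concentration-response up to 50 uM for chemicals meeting threshold (e.g., 30% inhibition).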
On to `O=c1[nH]cnc2c1ncn2[C@H]1CC[C@@H](CO)O1`, for which the compound was classed as inactive.
Regarding `Cc1nc(-c2ccccn2)ncc1C(=O)Nn1cc(C)c2cc(F)ccc21`, the outcome was inactive.
Same read-out and setting: for `Cc1ncc([C@@H](CCCCCCc2ccc3c(n2)NCCC3)CC(=O)O)cn1` the value was “inactive”; for `CCCC(CCC)C(=O)O`, “inactive”.

In a further experiment the target is human Protein Tyrosine Phosphatase Non-receptor Type 4 (PTPN4), PTPN4 (gene 5775) (UniProt P29074). Nature of the experiment: NVS_ENZ_hPTPN4: NovaScreen (NVS) Enzymatic Assay for human Protein Tyrosine Phosphatase Non-receptor Type 4 (PTPN4) (AID 2283208). The protocol: NVS_ENZ_hPTPN4 is a biochemical, single-readout assay that uses extracted gene-proteins from SF9 in a cell-free assay. Measurements were taken 1.33 hours after chemical dosing in a 384-well plate.NVS_ENZ_hPTPN4 is one of one assay component(s) measured or calculated from the NVS_ENZ_hPTPN4 assay. It is designed to make measurements of enzyme activity, a form of enzyme reporter, as detected with fluorescence intensity signals by Fluorescence and electrophoretic mobility shift technology.Data from the assay component NVS_ENZ_hPTPN4 was analyzed into 1 assay endpoint. This assay endpoint, NVS_ENZ_hPTPN4, was analyzed in the positive analysis fitting direction relative to DMSO as the negative control and baseline of activity. Using a type of enzyme reporter, loss-of-signal activity can be used to understand changes in the enzymatic activity as they relate to the gene PTPN4. Furthermore, this assay endpoint can be referred to as a primary readout, because this assay has produced multiple assay endpoints where this one serves a enzymatic activity function. To generalize the intended target to other relatable targets, this assay endpoint is annotated to the phosphatase intended target family, where the subfamily is non-receptor tyrosine phosphatase.
Sequence of human Protein Tyrosine Phosphatase Non-receptor Type 4 (PTPN4), PTPN4 (gene 5775) (P29074 whole entry, looked up): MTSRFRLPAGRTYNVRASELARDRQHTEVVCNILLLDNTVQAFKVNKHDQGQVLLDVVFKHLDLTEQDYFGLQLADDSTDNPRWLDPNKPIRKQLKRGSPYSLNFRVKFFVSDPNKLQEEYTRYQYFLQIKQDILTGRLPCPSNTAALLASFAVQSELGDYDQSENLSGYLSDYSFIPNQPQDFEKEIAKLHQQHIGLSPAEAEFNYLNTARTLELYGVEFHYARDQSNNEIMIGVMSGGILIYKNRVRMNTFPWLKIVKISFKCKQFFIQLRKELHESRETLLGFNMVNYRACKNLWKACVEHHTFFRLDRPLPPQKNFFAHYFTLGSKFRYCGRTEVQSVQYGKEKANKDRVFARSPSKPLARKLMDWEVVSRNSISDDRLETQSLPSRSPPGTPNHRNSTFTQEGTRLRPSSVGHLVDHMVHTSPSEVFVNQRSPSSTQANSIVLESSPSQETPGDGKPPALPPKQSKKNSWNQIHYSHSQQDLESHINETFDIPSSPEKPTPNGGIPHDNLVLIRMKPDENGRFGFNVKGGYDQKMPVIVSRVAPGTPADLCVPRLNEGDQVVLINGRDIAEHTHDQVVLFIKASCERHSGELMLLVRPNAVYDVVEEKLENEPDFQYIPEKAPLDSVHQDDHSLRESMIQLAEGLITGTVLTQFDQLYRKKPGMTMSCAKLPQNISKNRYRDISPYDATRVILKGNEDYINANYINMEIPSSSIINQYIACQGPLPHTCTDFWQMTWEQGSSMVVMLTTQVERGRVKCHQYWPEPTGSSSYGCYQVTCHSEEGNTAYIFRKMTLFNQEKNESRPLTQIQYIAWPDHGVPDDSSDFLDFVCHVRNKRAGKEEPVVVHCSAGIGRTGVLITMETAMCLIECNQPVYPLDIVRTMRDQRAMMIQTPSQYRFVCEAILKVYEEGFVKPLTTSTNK
Binding assays used specific radioligands (tritiated, iodinated) with non-radioactive competitive displacement ligands in agonist or antagonist protocols (as indicated) and various reference compounds and inhibitors to titrate specific binding to receptors and transporters. Most enzyme assays (CYPs, kinases, phosphatases, proteases, HDACs) used recombinant protein and specific substrates (fluorescence mostly, some colorimetric and radioactive) and inhibitors, followed by a biochemical separation of substrate and product. All assays for the biochemical HTS were initially run in duplicate at a single concentration (10 uM for CYP450 assays and 25 uM for all others). […]
In the case of `O=c1[nH]cnc2c1ncn2[C@H]1CC[C@@H](CO)O1`, the call was inactive.
Consider `CCCCCCCC/C=C\CCCCCCCC(=O)OC[C@@H](O)[C@H]1OC[C@H](O)[C@H]1O`, for which the compound was classed as inactive.
On to `O=C(NO)C1(NS(=O)(=O)c2ccc(Oc3ccc(F)cc3)cc2)CCOCC1`, for which the compound was called inactive.

For the next experiment, the target named is human Protein Tyrosine Phosphatase Non-receptor Type 9 (PTPN9), PTPN9 (gene 5780) (UniProt P43378). Put plainly: NVS_ENZ_hPTPN9: NovaScreen (NVS) Enzymatic Assay for human Protein Tyrosine Phosphatase Non-receptor Type 9 (PTPN9) (AID 2283209). In a few lines: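 Sf9-expressed enzyme in a cell-free assay, fluorescence read 1.33 h after dosing with mobility-shift separation of substrate and product. Tested at 25 uM in duplicate, then up to 50 uM; signal loss versus DMSO.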
Sequence of human Protein Tyrosine Phosphatase Non-receptor Type 9 (PTPN9), PTPN9 (gene 5780) (P43378 whole entry, looked up): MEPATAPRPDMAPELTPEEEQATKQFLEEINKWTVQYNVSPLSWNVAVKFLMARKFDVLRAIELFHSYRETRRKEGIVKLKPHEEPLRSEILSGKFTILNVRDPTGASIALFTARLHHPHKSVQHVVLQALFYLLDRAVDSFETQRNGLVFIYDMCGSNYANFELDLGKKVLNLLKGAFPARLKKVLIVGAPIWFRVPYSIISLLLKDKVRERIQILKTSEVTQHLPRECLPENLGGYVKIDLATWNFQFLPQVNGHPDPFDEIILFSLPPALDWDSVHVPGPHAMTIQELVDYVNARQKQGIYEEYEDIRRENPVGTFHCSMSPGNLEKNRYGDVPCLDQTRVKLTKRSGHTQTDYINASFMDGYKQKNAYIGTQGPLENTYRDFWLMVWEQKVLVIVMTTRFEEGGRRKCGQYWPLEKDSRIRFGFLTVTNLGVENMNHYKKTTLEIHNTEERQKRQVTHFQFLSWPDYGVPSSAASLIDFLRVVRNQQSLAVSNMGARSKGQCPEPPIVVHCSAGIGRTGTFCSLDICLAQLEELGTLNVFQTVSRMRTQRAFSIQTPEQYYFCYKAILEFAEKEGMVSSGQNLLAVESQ
Turning to `CCCCC(CC)C(=O)OCCOCCOCCOC(=O)C(CC)CCCC` (stereo not drawn), the compound was called inactive.
On the same count and under the same terms, for `O=C(O)c1ccc2c(c1)nc(C(=O)NC1CCN(C3CC3)CC1)n2Cc1cc(-c2ccc(Cl)s2)on1` the value was “inactive”; for `Cc1nc(-c2ccccn2)ncc1C(=O)Nn1cc(C)c2cc(F)ccc21`, “inactive”; for `OC[C@H]1O[C@@H]2O[C@H]3[C@H](O)[C@@H](O)[C@@H](O[C@H]4[C@H](O)[C@@H](O)[C@@H](O[C@H]5[C@H](O)[C@@H](O)[C@@H](O[C@H]6[C@H](O)[C@@H](O)[C@@H](O[C@H]7[C@H](O)[C@@H](O)[C@@H](O[C@H]1[C@H](O)[C@H]2O)O[C@@H]7CO)O[C@@H]6CO)O[C@@H]5CO)O[C@@H]4CO)O[C@@H]3CO`, “inactive”.
Same read-out and setting: as for `Cc1ncc([C@@H](CCCCCCc2ccc3c(n2)NCCC3)CC(=O)O)cn1`, the entry is “inactive”; as for `CCCC(CCC)C(=O)O`, “inactive”.

Another experiment concerns the target human Protein Tyrosine Phosphatase Non-receptor Type 6 (PTPN6), PTPN6 (gene 5777) (UniProt P29350). Put plainly: NVS_ENZ_hPTPN6: NovaScreen (NVS) Enzymatic Assay for human Protein Tyrosine Phosphatase Non-receptor Type 6 (PTPN6) (AID 2283210). In a few lines: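 Recombinant human PTPN6 from SF9 cells, enzyme activity followed by fluorescence after mobility-shift separation of substrate and product at 1.33 h. Chemicals first tested at a single 25 uM in duplicate, then confirmed across concentration series; loss of signal relative to DMSO.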
Turning to `C[C@]12C=CC(=O)C=C1CC[C@H]1[C@@H]3C[C@@H](O)[C@](O)(C(=O)CO)[C@@]3(C)C[C@H](O)[C@@]12F`, the outcome was inactive.
Regarding `NNC(=O)c1ccncc1`, the compound was classed as inactive.
Take `COS(C)(=O)=O`: the call was inactive.
Regarding `CC1(C)C(=O)N(Cl)C(=O)N1Cl`, the result was inactive.
Still for that read-out and setting: as for `c1ccc2ncccc2c1`, the entry is “inactive”; as for `O=C(O)c1cccc(C(=O)O)c1`, “inactive”.
As for `NC(=O)NN=Cc1ccc([N+](=O)[O-])o1`, the AC50 was 10.9 µM (active).
On to `O=C(O)[C@H](O)[C@@H](O)C(=O)O`, for which the compound was classed as inactive.
`NC(=O)N1c2ccccc2C=Cc2ccccc21`: the compound was classed as inactive.
The same measure, in the same setting: for `OCCOCCOCCO` the value was “inactive”.
On the same count and under the same terms, for `O=S1(=O)CCCO1` the value was “inactive”.
In the case of `C=CN1CCCC1=O`, the compound was called inactive.
The same measure, in the same setting: for `OC[C@H]1O[C@@H]2O[C@H]3[C@H](O)[C@@H](O)[C@@H](O[C@H]4[C@H](O)[C@@H](O)[C@@H](O[C@H]5[C@H](O)[C@@H](O)[C@@H](O[C@H]6[C@H](O)[C@@H](O)[C@@H](O[C@H]7[C@H](O)[C@@H](O)[C@@H](O[C@H]1[C@H](O)[C@H]2O)O[C@@H]7CO)O[C@@H]6CO)O[C@@H]5CO)O[C@@H]4CO)O[C@@H]3CO` the value was “inactive”; for `CNC(C)=O`, “inactive”.
